Assay results: ChEMBL document CHEMBL5724796, “Tm Shift (DSF) assay results for EUbOPEN Chemogenomics Library” (2024)

What was measured:
Settings in all cases: Compound concentration 20.0 uM
[1] = biological target: Tyrosine-protein kinase ABL1 (Homo sapiens) (UniProt P00519)
[2] = biological target: Bromodomain-containing protein 4 (Homo sapiens) (UniProt O60885)
[3] = biological target: Cyclin-dependent kinase 2 (Homo sapiens) (UniProt P24941)
[4] = biological target: Casein kinase I isoform delta (Homo sapiens) (UniProt P48730)
Casein kinase I isoform delta (Homo sapiens), sequence (P48730 whole entry, looked up, canonical isoform): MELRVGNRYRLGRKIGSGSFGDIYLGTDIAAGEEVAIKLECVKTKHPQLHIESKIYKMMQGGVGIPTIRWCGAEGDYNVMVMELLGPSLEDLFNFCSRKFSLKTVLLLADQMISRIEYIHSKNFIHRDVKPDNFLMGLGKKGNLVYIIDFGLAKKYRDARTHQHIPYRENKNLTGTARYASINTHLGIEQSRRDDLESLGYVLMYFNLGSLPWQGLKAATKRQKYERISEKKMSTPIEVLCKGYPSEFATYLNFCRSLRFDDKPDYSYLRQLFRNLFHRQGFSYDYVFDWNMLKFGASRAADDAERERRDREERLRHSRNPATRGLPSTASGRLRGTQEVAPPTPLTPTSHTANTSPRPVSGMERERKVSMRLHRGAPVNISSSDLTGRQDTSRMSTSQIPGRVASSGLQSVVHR

[5] = biological target: Glycogen synthase kinase-3 beta (Homo sapiens) (UniProt P49841)
Glycogen synthase kinase-3 beta (Homo sapiens), sequence (P49841 whole entry, looked up): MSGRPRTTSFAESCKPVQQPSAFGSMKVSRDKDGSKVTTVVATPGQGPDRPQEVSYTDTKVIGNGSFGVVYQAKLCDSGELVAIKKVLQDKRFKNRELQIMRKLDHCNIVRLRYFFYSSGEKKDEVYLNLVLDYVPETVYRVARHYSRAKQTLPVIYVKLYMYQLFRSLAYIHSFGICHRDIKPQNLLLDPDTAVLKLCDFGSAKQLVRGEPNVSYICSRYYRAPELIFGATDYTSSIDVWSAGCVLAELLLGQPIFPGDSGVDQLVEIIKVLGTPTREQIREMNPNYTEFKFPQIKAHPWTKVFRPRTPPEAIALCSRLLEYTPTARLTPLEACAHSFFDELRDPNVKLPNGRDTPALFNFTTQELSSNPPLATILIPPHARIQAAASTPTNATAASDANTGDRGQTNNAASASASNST

[6] = biological target: Mitogen-activated protein kinase 1 (Homo sapiens) (UniProt P28482)
Mitogen-activated protein kinase 1 (Homo sapiens), sequence (P28482 whole entry): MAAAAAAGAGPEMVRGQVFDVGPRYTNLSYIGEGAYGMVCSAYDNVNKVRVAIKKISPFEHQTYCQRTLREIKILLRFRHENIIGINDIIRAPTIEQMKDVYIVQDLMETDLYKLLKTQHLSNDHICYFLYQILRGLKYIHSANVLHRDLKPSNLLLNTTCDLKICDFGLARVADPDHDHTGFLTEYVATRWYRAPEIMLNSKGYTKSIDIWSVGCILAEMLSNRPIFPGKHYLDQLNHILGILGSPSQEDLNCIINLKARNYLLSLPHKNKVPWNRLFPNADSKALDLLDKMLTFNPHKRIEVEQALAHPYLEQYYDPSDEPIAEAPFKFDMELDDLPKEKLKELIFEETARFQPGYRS

[7] = biological target: T1, Aurora kinase A (Homo sapiens) (UniProt O14965)
T1 sequence (whole entry): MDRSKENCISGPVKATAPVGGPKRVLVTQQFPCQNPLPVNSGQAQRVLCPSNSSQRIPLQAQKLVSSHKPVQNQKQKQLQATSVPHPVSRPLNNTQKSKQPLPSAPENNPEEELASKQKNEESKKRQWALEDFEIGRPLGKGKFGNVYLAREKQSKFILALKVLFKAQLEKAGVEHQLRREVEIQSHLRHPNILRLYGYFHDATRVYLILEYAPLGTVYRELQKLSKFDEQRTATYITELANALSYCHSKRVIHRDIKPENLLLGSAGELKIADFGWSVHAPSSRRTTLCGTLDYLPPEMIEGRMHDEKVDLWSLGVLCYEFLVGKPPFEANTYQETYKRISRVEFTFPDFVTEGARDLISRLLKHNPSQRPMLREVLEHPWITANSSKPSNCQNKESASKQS

[8] = biological target: T2, Transcription intermediary factor 1-alpha (Homo sapiens) (UniProt O15164)
T2 sequence (whole entry): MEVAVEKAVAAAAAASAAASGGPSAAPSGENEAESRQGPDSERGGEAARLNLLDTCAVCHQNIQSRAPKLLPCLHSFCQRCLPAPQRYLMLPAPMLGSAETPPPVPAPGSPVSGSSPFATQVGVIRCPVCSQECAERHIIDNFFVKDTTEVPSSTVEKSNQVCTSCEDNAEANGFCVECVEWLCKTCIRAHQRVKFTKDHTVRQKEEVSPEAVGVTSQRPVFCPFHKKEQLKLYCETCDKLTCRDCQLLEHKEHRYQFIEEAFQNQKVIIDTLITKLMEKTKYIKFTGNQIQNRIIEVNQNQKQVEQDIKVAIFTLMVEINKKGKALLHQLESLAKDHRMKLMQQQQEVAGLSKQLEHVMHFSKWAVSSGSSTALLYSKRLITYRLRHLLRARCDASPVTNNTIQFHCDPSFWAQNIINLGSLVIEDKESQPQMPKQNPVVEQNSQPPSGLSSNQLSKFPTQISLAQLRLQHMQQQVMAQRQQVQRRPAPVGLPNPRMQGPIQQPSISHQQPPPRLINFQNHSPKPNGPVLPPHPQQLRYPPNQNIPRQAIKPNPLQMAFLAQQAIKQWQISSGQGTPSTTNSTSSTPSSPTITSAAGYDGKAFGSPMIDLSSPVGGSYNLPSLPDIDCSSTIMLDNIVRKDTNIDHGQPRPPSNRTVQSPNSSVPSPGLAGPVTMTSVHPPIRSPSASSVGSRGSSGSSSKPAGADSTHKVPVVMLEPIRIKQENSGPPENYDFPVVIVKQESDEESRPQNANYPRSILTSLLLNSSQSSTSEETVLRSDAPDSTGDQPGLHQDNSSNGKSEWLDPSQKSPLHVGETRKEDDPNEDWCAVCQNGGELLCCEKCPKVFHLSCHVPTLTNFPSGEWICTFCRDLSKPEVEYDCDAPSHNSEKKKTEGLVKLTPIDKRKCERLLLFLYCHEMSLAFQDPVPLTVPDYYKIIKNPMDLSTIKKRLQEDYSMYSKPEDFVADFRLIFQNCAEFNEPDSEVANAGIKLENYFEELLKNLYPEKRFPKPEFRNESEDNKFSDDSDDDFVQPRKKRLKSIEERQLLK

Tyrosine-protein kinase ABL1 (Homo sapiens), sequence (P00519 whole entry): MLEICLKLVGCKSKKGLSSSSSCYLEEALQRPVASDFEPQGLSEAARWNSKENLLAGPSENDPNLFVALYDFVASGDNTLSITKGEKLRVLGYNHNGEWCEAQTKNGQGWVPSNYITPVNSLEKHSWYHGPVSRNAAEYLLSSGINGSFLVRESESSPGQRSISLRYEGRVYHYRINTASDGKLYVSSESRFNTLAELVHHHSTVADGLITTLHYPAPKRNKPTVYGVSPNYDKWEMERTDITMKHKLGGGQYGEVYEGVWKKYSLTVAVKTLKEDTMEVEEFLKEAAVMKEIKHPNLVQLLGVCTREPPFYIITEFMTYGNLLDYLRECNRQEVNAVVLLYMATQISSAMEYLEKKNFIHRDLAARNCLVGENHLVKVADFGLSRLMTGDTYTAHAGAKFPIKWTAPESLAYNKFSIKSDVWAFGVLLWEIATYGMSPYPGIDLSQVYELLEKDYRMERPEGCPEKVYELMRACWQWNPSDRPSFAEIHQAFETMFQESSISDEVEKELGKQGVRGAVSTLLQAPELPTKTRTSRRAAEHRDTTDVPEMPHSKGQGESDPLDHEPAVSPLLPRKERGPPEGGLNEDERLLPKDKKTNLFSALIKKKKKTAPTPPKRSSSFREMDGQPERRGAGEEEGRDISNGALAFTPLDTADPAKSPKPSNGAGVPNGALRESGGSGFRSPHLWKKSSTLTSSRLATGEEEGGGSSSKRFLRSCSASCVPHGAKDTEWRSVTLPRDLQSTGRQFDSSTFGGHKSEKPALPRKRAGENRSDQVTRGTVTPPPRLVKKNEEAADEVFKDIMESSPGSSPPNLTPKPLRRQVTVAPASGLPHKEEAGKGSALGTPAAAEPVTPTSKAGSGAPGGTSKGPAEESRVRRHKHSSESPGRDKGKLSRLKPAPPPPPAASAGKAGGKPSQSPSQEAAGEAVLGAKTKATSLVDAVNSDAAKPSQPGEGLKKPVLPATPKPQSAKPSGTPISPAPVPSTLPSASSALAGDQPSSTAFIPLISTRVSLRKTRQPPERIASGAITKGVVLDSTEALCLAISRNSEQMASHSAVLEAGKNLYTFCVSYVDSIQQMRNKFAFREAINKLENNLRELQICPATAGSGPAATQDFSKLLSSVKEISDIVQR

CC(C)Oc1ccc2c(=O)[nH]c3sccc3c2c1
ΔTm [1]: 2.81 °C | ΔTm [2]: -1.93 °C | ΔTm [3]: 0.87 °C | ΔTm [4]: 1.82 °C | ΔTm [5]: 0.89 °C | ΔTm [6]: 0.11 °C | ΔTm [7]: -0.48 °C | ΔTm [8]: -0.42 °C

Cc1c(CN2CCC(Nc3ncnc4sc(CC(F)(F)F)cc34)CC2)ccc2[nH]c(C#N)cc12
ΔTm [1]: -0.58 °C | ΔTm [2]: 0.25 °C | ΔTm [3]: -0.04 °C | ΔTm [4]: 1.22 °C | ΔTm [5]: -1.43 °C | ΔTm [6]: -1.41 °C | ΔTm [7]: -7.15 °C | ΔTm [8]: 0.71 °C

Cc1c(F)c(N)cc(C(=O)Nc2cc(-n3cc(C(=O)NCCCN4CCOCC4)nn3)ccc2N2CCN(C)CC2)c1Cl
ΔTm [1]: 0.14 °C | ΔTm [2]: -3.1 °C | ΔTm [3]: 0.07 °C | ΔTm [4]: 0.04 °C | ΔTm [5]: -0.82 °C | ΔTm [6]: 0.14 °C | ΔTm [7]: -2.25 °C | ΔTm [8]: -0.56 °C

CCN(CC)c1ccc(C2=NNC(=O)C[C@H]2C)cc1[N+](=O)[O-]
ΔTm [1]: 0.04 °C | ΔTm [2]: 0.2 °C | ΔTm [3]: -0.04 °C | ΔTm [4]: 0.06 °C | ΔTm [5]: 0.13 °C | ΔTm [6]: -0.11 °C | ΔTm [7]: -0.2 °C | ΔTm [8]: -0.15 °C

COc1ccc(CC[C@H]2CCC[C@@H](CCc3ccc(OC)cc3)N2C[C@@H](O)CO)cc1
ΔTm [1]: 0.7 °C | ΔTm [2]: -3.11 °C | ΔTm [3]: 0.11 °C | ΔTm [4]: -0.1 °C | ΔTm [5]: -0.21 °C | ΔTm [6]: 0.31 °C | ΔTm [7]: -2.3 °C | ΔTm [8]: -0.71 °C

CC(=O)OCCN1C(=O)c2c(C)nc3ccc(S(=O)(=O)N4CCOCC4)cc3c2C1=O
ΔTm [1]: -0.43 °C | ΔTm [2]: -1.49 °C | ΔTm [3]: -0.16 °C | ΔTm [4]: 0.13 °C | ΔTm [5]: -0.73 °C | ΔTm [6]: -0.31 °C | ΔTm [7]: -1.13 °C | ΔTm [8]: -1.22 °C

CCN1C(C)(C)CC(Oc2ccc(C(=O)Nc3ccc(NC(=O)Nc4cc(C(C)(C)C)on4)cc3)nc2)CC1(C)C
ΔTm [1]: 1.14 °C | ΔTm [2]: -1.48 °C | ΔTm [3]: 0.38 °C | ΔTm [4]: 0.21 °C | ΔTm [5]: 0.25 °C | ΔTm [6]: -3.48 °C | ΔTm [7]: 0.68 °C | ΔTm [8]: -0.32 °C

O=C(O)C1CCCN(CCC=C(c2ccccc2)c2ccccc2)C1 (stereo unspecified)
ΔTm [1]: 0.13 °C | ΔTm [2]: -2.59 °C | ΔTm [3]: 0 °C | ΔTm [4]: -0.19 °C | ΔTm [5]: -0.66 °C | ΔTm [6]: 0.13 °C | ΔTm [7]: -2.34 °C | ΔTm [8]: -1.2 °C

OC[C@H]1O[C@@H](c2ccc(F)c(Cc3cc4ccccc4s3)c2)[C@H](O)[C@@H](O)[C@@H]1O
ΔTm [1]: 0.51 °C | ΔTm [2]: -3.4 °C | ΔTm [3]: 0.04 °C | ΔTm [4]: -0.29 °C | ΔTm [5]: -0.62 °C | ΔTm [6]: 0.05 °C | ΔTm [7]: -1.82 °C | ΔTm [8]: -0.42 °C

Nc1ncnc2nc(-c3ccc(N4CCOCC4)nc3)cc(-c3cccc(Br)c3)c12
ΔTm [1]: 4.32 °C | ΔTm [2]: -3.54 °C | ΔTm [3]: 0.07 °C | ΔTm [4]: 2.63 °C | ΔTm [5]: -0.95 °C | ΔTm [6]: -0.25 °C | ΔTm [7]: 0.37 °C | ΔTm [8]: 0.24 °C

CCN(CC)C(=O)/C(C#N)=C/c1cc(O)c(O)c([N+](=O)[O-])c1
ΔTm [1]: 0.3 °C | ΔTm [2]: 0.45 °C | ΔTm [3]: 0.11 °C | ΔTm [4]: -0.1 °C | ΔTm [5]: -0.28 °C | ΔTm [6]: 0.32 °C | ΔTm [7]: -0.58 °C | ΔTm [8]: 0.24 °C

O=C(NCc1ccc(F)cc1)C1CCN(S(=O)(=O)c2cc(Cl)cc(Cl)c2)CC1
ΔTm [1]: 0.19 °C | ΔTm [2]: 1.03 °C | ΔTm [3]: 0.65 °C | ΔTm [4]: -0.2 °C | ΔTm [5]: -0.78 °C | ΔTm [6]: 1.32 °C | ΔTm [7]: -1.86 °C | ΔTm [8]: 0.75 °C

CCOc1ccc(Cc2cc([C@@H]3O[C@H](CO)[C@@H](O)[C@H](O)[C@H]3O)ccc2Cl)cc1
ΔTm [1]: 0.64 °C | ΔTm [2]: -1.76 °C | ΔTm [3]: -0.13 °C | ΔTm [4]: -0.16 °C | ΔTm [5]: -0.82 °C | ΔTm [6]: 0.08 °C | ΔTm [7]: -2.13 °C | ΔTm [8]: -0.07 °C

Cc1cc(OCCCNCCC(N)=O)ccc1Cc1c(O[C@@H]2O[C@H](CO)[C@@H](O)[C@H](O)[C@H]2O)n[nH]c1C(C)C
ΔTm [1]: 0.54 °C | ΔTm [2]: -1.5 °C | ΔTm [3]: 0.03 °C | ΔTm [4]: -0.12 °C | ΔTm [5]: -0.7 °C | ΔTm [6]: 0.24 °C | ΔTm [7]: -2.37 °C | ΔTm [8]: -0.75 °C

COc1ccccc1[C@H]1[C@H](C(=O)O)[C@H](c2ccccc2OC)[C@H]1C(=O)Oc1cccc2ccccc12
ΔTm [1]: 0.47 °C | ΔTm [2]: -2.56 °C | ΔTm [3]: -0.65 °C | ΔTm [4]: -3.09 °C | ΔTm [5]: 0 °C | ΔTm [6]: -0.07 °C | ΔTm [7]: -2.4 °C | ΔTm [8]: -2.09 °C

CS(=O)(=O)n1cc2c(n1)CN([C@H]1CO[C@H](c3cc(F)ccc3F)[C@@H](N)C1)C2
ΔTm [1]: 0.01 °C | ΔTm [2]: 1.23 °C | ΔTm [3]: 0.1 °C | ΔTm [4]: -0.33 °C | ΔTm [5]: -0.84 °C | ΔTm [6]: 0.32 °C | ΔTm [7]: -2.29 °C | ΔTm [8]: -0.65 °C

Cc1cc(C)cc(Oc2ccc(CNC(=O)[C@H](C)N)cc2C)c1
ΔTm [1]: 1.83 °C | ΔTm [2]: -1.81 °C | ΔTm [3]: 0.25 °C | ΔTm [4]: 0.15 °C | ΔTm [5]: -1.22 °C | ΔTm [6]: -0.21 °C | ΔTm [7]: -0.6 °C | ΔTm [8]: -1.58 °C

O=C(NO)C(c1ccc(-c2ncc(C(F)(F)F)cn2)cc1)c1ccccc1F (stereo unspecified)
ΔTm [1]: 0.91 °C | ΔTm [2]: -2.36 °C | ΔTm [3]: 0.08 °C | ΔTm [4]: 0.69 °C | ΔTm [5]: -0.7 °C | ΔTm [6]: 0.1 °C | ΔTm [7]: 0.24 °C | ΔTm [8]: -0.84 °C

CS(=O)(=O)c1ccc(Oc2cc(F)cc(C#N)c2)c2c1[C@H](O)C(F)(F)C2
ΔTm [1]: 0.43 °C | ΔTm [2]: -2.67 °C | ΔTm [3]: 0.56 °C | ΔTm [4]: -0.1 °C | ΔTm [5]: 0.06 °C | ΔTm [6]: 0.15 °C | ΔTm [7]: -1.44 °C | ΔTm [8]: 0.31 °C

COc1cc2c(NC3CCN(CC4CCCCC4)CC3)nc(N3CCCN(C(C)C)CC3)nc2cc1OCCCN1CCCCC1
ΔTm [1]: 0.33 °C | ΔTm [2]: -0.97 °C | ΔTm [3]: 0.51 °C | ΔTm [4]: 0.17 °C | ΔTm [5]: -0.33 °C | ΔTm [6]: -0.16 °C | ΔTm [7]: -0.14 °C | ΔTm [8]: -0.74 °C

N#Cc1c(N)[nH]c2cc(/C=C/c3cccc(F)c3)ccc12
ΔTm [1]: 1.1 °C | ΔTm [2]: 3.17 °C | ΔTm [3]: 2.67 °C | ΔTm [4]: -0.33 °C | ΔTm [5]: -0.5 °C | ΔTm [6]: 1.9 °C | ΔTm [7]: 0.33 °C | ΔTm [8]: 1.03 °C

COc1ccccc1C(=O)Nc1cc2c(cc1N1CCCCC1)n(C)c(=O)n2C
ΔTm [1]: 0.35 °C | ΔTm [2]: -2.11 °C | ΔTm [3]: 0.1 °C | ΔTm [4]: 0.01 °C | ΔTm [5]: 0.08 °C | ΔTm [6]: 0.17 °C | ΔTm [7]: -1.43 °C | ΔTm [8]: -0.76 °C
